Data taken from the OligoGym collection.

Biological target: CCL13
Assay: pooled miR-30 sensor sort-seq; sequence = guide strand
Conditions: shRNA
Further: reference of the scale not given here.

Which sensor-assay potency score (higher = more potent) does the source give for TCTGAAGATGACAGCCTTCTGG here?
Its sensor-assay potency score (higher = more potent) is -0.807.

With TTTCATATAATTCTGGACCCAC as the sequence, how does the sensor-assay potency score (higher = more potent) read?
Its sensor-assay potency score (higher = more potent) is 0.0997.

Which sensor-assay potency score (higher = more potent) does the source give for TTACTTAACACATAGTACATTT here?
The sensor-assay potency score (higher = more potent) was -1.04.

Biological target: CCL23
Assay: as above
Conditions: shRNA

With TCTGTCTCTGCATCTTTTGTGA as the sequence, how does the sensor-assay potency score (higher = more potent) read?
Its sensor-assay potency score (higher = more potent) is -0.455.

Which sensor-assay potency score (higher = more potent) does the source give for TTCAAAGTAACTCTCCAGGAGT here?
Its sensor-assay potency score (higher = more potent) is -0.524.

For TGAACTCTGTCTCTGCATCTTT, which sensor-assay potency score (higher = more potent) is on record?
The sensor-assay potency score (higher = more potent) was -0.137.

For TAGTAGCATGGAATCTGTCCAG, which sensor-assay potency score (higher = more potent) is on record?
The sensor-assay potency score (higher = more potent) was -0.782.

For TTTGACATCATGAACTCTGTCT, which sensor-assay potency score (higher = more potent) is on record?
The sensor-assay potency score (higher = more potent) was 0.483.

Which sensor-assay potency score (higher = more potent) does the source give for TCTGCATCTTTTGTGACCCGGG here?
Its sensor-assay potency score (higher = more potent) is -0.271.

For TTGGAGCACTCGCTGTTCGTTT, which sensor-assay potency score (higher = more potent) is on record?
Its sensor-assay potency score (higher = more potent) is -0.72.

For TCATGAACTCTGTCTCTGCATC, which sensor-assay potency score (higher = more potent) is on record?
Its sensor-assay potency score (higher = more potent) is -0.664.

How did the sensor-assay potency score (higher = more potent) turn out when AGTAGCATGGAATCTGTCCAGA was run?
Its sensor-assay potency score (higher = more potent) is -1.79.

With TCCAAGGGCAGTAACAAGCATG as the sequence, how does the sensor-assay potency score (higher = more potent) read?
Its sensor-assay potency score (higher = more potent) is -1.61.

For TGAACTTGCTTATCACTGGGGT, which sensor-assay potency score (higher = more potent) is on record?
The sensor-assay potency score (higher = more potent) was 0.574.

How did the sensor-assay potency score (higher = more potent) turn out when TCTCACGCAAACCTGAACTTGC was run?
The sensor-assay potency score (higher = more potent) was -0.191.

Biological target: CCL26
Assay: as above
Conditions: shRNA

Which sensor-assay potency score (higher = more potent) does the source give for TTCTTGCCTCTTTTGGTAGTGA here?
Its sensor-assay potency score (higher = more potent) is -0.89.

With TTGGATATGTCACTCCCACGTG as the sequence, how does the sensor-assay potency score (higher = more potent) read?
The sensor-assay potency score (higher = more potent) was -0.51.

For TAGCTTCGCACCCAGGTCCAGG, which sensor-assay potency score (higher = more potent) is on record?
The sensor-assay potency score (higher = more potent) was -1.45.

For TATTGGAAGCAGCAGGTCTTGG, which sensor-assay potency score (higher = more potent) is on record?
The sensor-assay potency score (higher = more potent) was -1.48.

TGGATGGGTACAGACTTTCTTG was tested. Which sensor-assay potency score (higher = more potent) did it give?
Its sensor-assay potency score (higher = more potent) is -1.49.

With TCTTTTGGTAGTGAATATCACA as the sequence, how does the sensor-assay potency score (higher = more potent) read?
The sensor-assay potency score (higher = more potent) was -1.4.

How did the sensor-assay potency score (higher = more potent) turn out when TTTTGGTAGTGAATATCACAGC was run?
Its sensor-assay potency score (higher = more potent) is -0.793.

For TTGTGGCTGTATTGGAAGCAGC, which sensor-assay potency score (higher = more potent) is on record?
Its sensor-assay potency score (higher = more potent) is -1.27.

With TTGGTAGTGAATATCACAGCCC as the sequence, how does the sensor-assay potency score (higher = more potent) read?
The sensor-assay potency score (higher = more potent) was -0.403.

With TAGTGAATATCACAGCCCGCTG as the sequence, how does the sensor-assay potency score (higher = more potent) read?
The sensor-assay potency score (higher = more potent) was -1.27.

Biological target: CCL28
Assay: as above
Conditions: shRNA

Which sensor-assay potency score (higher = more potent) does the source give for TTAACAGTATGGTTGTGCGGGC here?
Its sensor-assay potency score (higher = more potent) is -0.737.

With TGATGTGAAACCTCCGTGCAAC as the sequence, how does the sensor-assay potency score (higher = more potent) read?
Its sensor-assay potency score (higher = more potent) is -1.14.

How did the sensor-assay potency score (higher = more potent) turn out when TTGCACTTTCATCCACTGCTTA was run?
The sensor-assay potency score (higher = more potent) was -0.197.

With TTTTCTTGGCAGCTTGCACTTT as the sequence, how does the sensor-assay potency score (higher = more potent) read?
The sensor-assay potency score (higher = more potent) was -0.496.

Which sensor-assay potency score (higher = more potent) does the source give for ACACATATTCACTCTTTCCAGG here?
The sensor-assay potency score (higher = more potent) was -1.19.

How did the sensor-assay potency score (higher = more potent) turn out when TCCTGTGGCAAACATTTCCTTT was run?
The sensor-assay potency score (higher = more potent) was -1.54.

How did the sensor-assay potency score (higher = more potent) turn out when TGCACTTTCATCCACTGCTTAA was run?
The sensor-assay potency score (higher = more potent) was -1.51.

Which sensor-assay potency score (higher = more potent) does the source give for ATATGATGTGAAACCTCCGTGC here?
The sensor-assay potency score (higher = more potent) was -0.448.

With TTGCCATGGTGTTTCTTCCTGT as the sequence, how does the sensor-assay potency score (higher = more potent) read?
The sensor-assay potency score (higher = more potent) was -0.322.

How did the sensor-assay potency score (higher = more potent) turn out when AATATGATGTGAAACCTCCGTG was run?
The sensor-assay potency score (higher = more potent) was 0.282.

Which sensor-assay potency score (higher = more potent) does the source give for TTCTTCTGCGCTTGACATGAAG here?
Its sensor-assay potency score (higher = more potent) is -1.32.

For TTTCTTGGCAGCTTGCACTTTC, which sensor-assay potency score (higher = more potent) is on record?
The sensor-assay potency score (higher = more potent) was 0.0736.

Biological target: CCNA1
Assay: as above
Conditions: shRNA

TTTCACTTAATGAATACCCTGT was tested. Which sensor-assay potency score (higher = more potent) did it give?
Its sensor-assay potency score (higher = more potent) is 1.11.

With TTAGCCAGGTTCTCAGTCCTGA as the sequence, how does the sensor-assay potency score (higher = more potent) read?
The sensor-assay potency score (higher = more potent) was -0.236.

Which sensor-assay potency score (higher = more potent) does the source give for TAACAGTTGTCGTTTTGTGTAT here?
The sensor-assay potency score (higher = more potent) was -0.217.
